Assay [1] is described as follows: antimalarial activity against Dd2 strain (AID 2302;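 active = growth inhibition above 50% at the single 2 µM test dose, taken to imply half-maximal potency below 2 µM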;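 also: 0% = DMSO untreated growth and 100% = chloroquine plus artemisinin killed control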). The following applies: P. falciparum Dd2 in RBCs, LDH growth readout, 72 h; at 2 µM; active compounds read high.
Assay [2] in a line: human hepatoma cell viability loss – ATP luminescence, cytotoxicity control for P. falciparum antimalarial project, primary screen (AID 2303;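 active = inhibition above 50%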;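 also: 0% = DMSO wells and 100% = digitonin-killed cells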). The settings on record: HepG2 viability, 24-48 h, at 10 µM, active compounds read high.
Assay [3] concerns the target L-lactate dehydrogenase (Plasmodium falciparum (isolate CDC / Honduras)) (UniProt Q27743). Kind of assay: PfLDH activity inhibition – cell lysate, 3D7 strain, counter-screen for P. falciparum growth inhibition project (AID 2304).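 Also: 0% = vehicle and 100% = reference inhibitor.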 The settings on record: P. falciparum 3D7 crude extract, LDH APAD/NBT absorbance; at 2 µM; active compounds read high. Background: The purpose of a counterscreen is to sort out artefacts and off-target activity.

A short description of assay [4]: inhibition of 3D7 malaria parasite growth – strain 3D7 (AID 2306).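 Also: 0% = DMSO wells and 100% = chloroquine plus artemisinin control wells.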 The following applies: P. falciparum 3D7 erythrocytic growth, LDH absorbance, 72 h; at 2 µM; active compounds read high.
In assay [5] the target is Calcium-dependent protein kinase 1 (Plasmodium falciparum (isolate 3D7)) (UniProt P62344). Nature of the assay: PfCDPK1 kinase inhibitors, biochemical, TCAMS library (AID 1159585; cut-off not given, nearly all actives have IC50 up to about 0.98 µM;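 also: inhibitors leave more ATP so luminescence rises with inhibition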). The settings on record: recombinant PfCDPK1, Kinase-Glo ATP depletion luminescence. For orientation: Kinase-Glo measures the ATP left after a reaction by luminescence.
Calcium-dependent protein kinase 1 (Plasmodium falciparum (isolate 3D7)), sequence (P62344 whole entry, looked up): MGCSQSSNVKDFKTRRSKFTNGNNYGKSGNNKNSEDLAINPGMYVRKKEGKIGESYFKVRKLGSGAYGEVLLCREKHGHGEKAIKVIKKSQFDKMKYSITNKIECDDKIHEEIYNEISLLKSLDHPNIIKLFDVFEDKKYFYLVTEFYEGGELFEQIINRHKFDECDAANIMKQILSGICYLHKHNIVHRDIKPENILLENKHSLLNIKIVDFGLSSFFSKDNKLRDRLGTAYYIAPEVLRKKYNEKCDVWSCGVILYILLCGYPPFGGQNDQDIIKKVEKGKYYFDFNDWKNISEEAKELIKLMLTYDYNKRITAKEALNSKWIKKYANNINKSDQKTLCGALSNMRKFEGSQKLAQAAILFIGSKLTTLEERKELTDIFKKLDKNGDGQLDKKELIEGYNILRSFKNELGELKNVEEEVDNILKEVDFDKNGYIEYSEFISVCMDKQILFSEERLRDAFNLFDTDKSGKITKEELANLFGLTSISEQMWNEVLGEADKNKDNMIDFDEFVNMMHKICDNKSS
In assay [6] the target is Plasmodium falciparum protein kinase 6 (PK6, PF3D7_1337100) (UniProt Q8IDW1). Nature of the assay: PfPK6 kinase inhibitors, biochemical, TCAMS library (AID 1159586). The following applies: recombinant PfPK6, Kinase-Glo ATP depletion luminescence.
Plasmodium falciparum protein kinase 6 (PK6, PF3D7_1337100), sequence (Q8IDW1 1-305): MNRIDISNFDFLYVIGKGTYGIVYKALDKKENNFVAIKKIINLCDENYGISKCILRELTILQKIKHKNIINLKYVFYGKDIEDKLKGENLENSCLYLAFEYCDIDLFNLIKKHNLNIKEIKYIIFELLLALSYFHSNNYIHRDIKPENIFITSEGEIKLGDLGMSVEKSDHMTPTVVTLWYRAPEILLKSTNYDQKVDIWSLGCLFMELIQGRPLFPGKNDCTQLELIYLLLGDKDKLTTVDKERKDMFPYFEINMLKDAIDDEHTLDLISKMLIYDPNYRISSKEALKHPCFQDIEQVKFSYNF
In assay [7] the target is Protein kinase 7 (PK7), Plasmodium falciparum 3D7 (PF3D7_0213400) (UniProt Q7YTF7). Nature of the assay: inhibition of Plasmodium PK7 catalytic activity – biochemical, TCAMS antimalarial set, Kinase-Glo luminescence (AID 1159587). The following applies: recombinant PfPK7, Kinase-Glo ATP depletion luminescence.
Protein kinase 7 (PK7), Plasmodium falciparum 3D7 (PF3D7_0213400), sequence (Q7YTF7 1-343): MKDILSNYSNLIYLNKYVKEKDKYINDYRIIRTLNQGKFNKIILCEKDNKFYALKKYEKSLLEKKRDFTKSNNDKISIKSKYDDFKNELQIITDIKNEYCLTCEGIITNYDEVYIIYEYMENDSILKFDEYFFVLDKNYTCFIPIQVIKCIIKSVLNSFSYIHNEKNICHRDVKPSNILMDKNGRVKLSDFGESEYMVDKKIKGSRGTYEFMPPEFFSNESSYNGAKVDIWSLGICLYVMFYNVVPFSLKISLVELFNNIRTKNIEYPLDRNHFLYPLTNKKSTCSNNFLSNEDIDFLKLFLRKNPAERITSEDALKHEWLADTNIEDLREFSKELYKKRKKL
In assay [8] the target is Calcium-dependent protein kinase 4 (Plasmodium falciparum (isolate 3D7)) (UniProt Q8IBS5). Nature of the assay: PfCDPK4 kinase inhibitors, biochemical, TCAMS library (AID 1159588; cut-off not given, nearly all actives have IC50 up to about 0.91 µM). The settings on record: recombinant PfCDPK4, Kinase-Glo ATP depletion luminescence.
Calcium-dependent protein kinase 4 (Plasmodium falciparum (isolate 3D7)), sequence (Q8IBS5 whole entry, looked up): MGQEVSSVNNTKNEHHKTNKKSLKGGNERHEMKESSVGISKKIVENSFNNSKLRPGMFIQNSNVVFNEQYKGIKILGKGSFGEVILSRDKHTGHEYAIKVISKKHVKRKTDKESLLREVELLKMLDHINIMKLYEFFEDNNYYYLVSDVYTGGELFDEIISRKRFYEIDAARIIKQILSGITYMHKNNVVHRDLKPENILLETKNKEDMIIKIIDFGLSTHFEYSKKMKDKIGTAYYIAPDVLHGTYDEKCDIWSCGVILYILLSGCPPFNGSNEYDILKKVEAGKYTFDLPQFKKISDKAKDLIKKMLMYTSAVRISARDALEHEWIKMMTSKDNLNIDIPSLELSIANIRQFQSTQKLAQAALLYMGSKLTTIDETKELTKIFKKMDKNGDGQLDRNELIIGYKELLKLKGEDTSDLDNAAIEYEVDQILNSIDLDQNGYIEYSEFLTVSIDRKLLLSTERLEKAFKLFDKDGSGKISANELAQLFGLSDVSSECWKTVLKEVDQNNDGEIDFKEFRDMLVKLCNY

A number with no mark means an inactive call. For part of these data: Measured potencies and affinities stand elsewhere. Calls of active or inactive are those of the source. Unless noted, no rule for the calls is given here.

For orientation: inhibition means the change of the read-out against control, counted positive when it falls.

L-lactate dehydrogenase (Plasmodium falciparum (isolate CDC / Honduras)), sequence (Q27743 whole entry, looked up): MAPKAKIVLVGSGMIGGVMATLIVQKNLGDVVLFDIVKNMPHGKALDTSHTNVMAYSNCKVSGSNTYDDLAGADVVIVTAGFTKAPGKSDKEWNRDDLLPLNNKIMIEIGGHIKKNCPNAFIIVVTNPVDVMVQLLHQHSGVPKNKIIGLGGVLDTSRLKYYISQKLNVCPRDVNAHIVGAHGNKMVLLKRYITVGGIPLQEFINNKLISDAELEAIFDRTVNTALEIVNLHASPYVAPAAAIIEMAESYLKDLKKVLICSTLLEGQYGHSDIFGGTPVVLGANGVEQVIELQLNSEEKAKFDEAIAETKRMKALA

Regarding `Cc1cc2c(NC(=O)NC3CCN(CCc4cccc(Cl)c4)CC3)cccc2cn1`, the growth inhibition was 27% in assay [1] and 100% (active) in assay [4]. The results for the inhibition in assay [2] and in assay [3] were 12% and -5%, respectively. Moreover, the outcome in assay [5], in assay [6], in assay [7] and in assay [8] was inactive.
As for `c1cc(CN2CCN(CCN3CCOCC3)CC2)cc(-c2cccc(-c3nc4ccccc4[nH]3)c2)c1`, the growth inhibition in assay [1] and in assay [4] was 100% (active) throughout. For the same molecule, the inhibition in assay [2] was 29%; in assay [3] it was -2%. In addition, the outcome in assay [5], in assay [6], in assay [7] and in assay [8] was inactive.
Turning to `CCOc1cc(C)ccc1C1CCN(CCN2CCC(CNC(=O)c3ccc(-c4ccc(C(F)(F)F)cc4)cc3)CC2)CC1`, the growth inhibition in assay [1] is 89% (active); in assay [4], 98% (active). For the same molecule, the inhibition was 53% (active) in assay [2] and -2% in assay [3]. The result in assay [5], in assay [6], in assay [7] and in assay [8] was inactive.
Take `CCC(CO)NCC(O)Cn1c2ccc(Br)cc2c2cc(Br)ccc21` (stereo not drawn): the growth inhibition in assay [1] was 87% (active); in assay [4], 100% (active). The inhibition in assay [2] was 18%; in assay [3], -6%. Further, the outcome in assay [5], in assay [6], in assay [7] and in assay [8] was inactive.
`Clc1ccc(CNCCCCCCNCc2ccc(Cl)cc2)cc1`: the growth inhibition in assay [1] was 28%; in assay [4], 96% (active). For the same molecule, the values for the inhibition in assay [2] and in assay [3] were 53% (active) and 1%, respectively. Further, the outcome in assay [5], in assay [6], in assay [7] and in assay [8] was inactive.
For the molecule `CN1CCN(c2ccc(-c3cccc(NC(=O)c4cccc(Cl)c4)c3)nn2)CC1`, the growth inhibition is 37% in assay [1] and 94% (active) in assay [4]. Besides, the inhibition in assay [2] was 5%; in assay [3], -2%. In addition, the result in assay [5], in assay [6], in assay [7] and in assay [8] was inactive.
`N#Cc1c(N)nc(SCC(=O)Nc2cc(C(F)(F)F)ccc2Cl)c(C#N)c1-c1cccs1`: the growth inhibition in assay [1] is 96% (active); in assay [4], 90% (active). The inhibition in assay [2] was 23%; in assay [3], -4%. In addition, the outcome in assay [5], in assay [6], in assay [7] and in assay [8] was inactive.
For `COc1ccc(C2C(C(=O)Nc3ccc4c(c3)OCO4)c3cc(OC)c(OC)cc3C(=O)N2C)cc1` (stereo not drawn), the growth inhibition in assay [1] is 54% (active); in assay [4] it was 89% (active). The inhibition in assay [2] was 12%; in assay [3], -4%. In addition, the outcome in assay [5], in assay [6], in assay [7] and in assay [8] was inactive.
For `Cc1cc(NN=Cc2ccccc2[N+](=O)[O-])c2cc(F)ccc2n1`, the results for the growth inhibition in assay [1] and in assay [4] were 100% (active) and 102% (active), respectively. Also, the inhibition in assay [2] was 18%; in assay [3] it was -3%. Besides, the result in assay [5], in assay [6], in assay [7] and in assay [8] was inactive.
In the case of `Cc1nnc(NC(=O)c2cn(-c3ccccc3)nc2-c2ccccc2C)o1`, the growth inhibition is 87% (active) in assay [1] and 93% (active) in assay [4]. The inhibition in assay [2] is 37%; in assay [3], 1%. The result in assay [5], in assay [6], in assay [7] and in assay [8] was inactive.
`O=C(NC1CCN(Cc2ccc(F)cc2)CC1)c1ccc(-c2cccc(C(F)(F)F)c2)s1`: the values for the growth inhibition in assay [1] and in assay [4] were 11% and 83% (active), respectively. Besides, the figures for the inhibition in assay [2] and in assay [3] were 88% (active) and 4%, respectively. Further, the result in assay [5], in assay [6], in assay [7] and in assay [8] was inactive.
For the molecule `CCOc1cc(CNCCCCCCNCc2cc(OCC)c(OCC)c3ccccc23)c2ccccc2c1OCC`, the growth inhibition in assay [1] was 99% (active); in assay [4], 101% (active). In addition, the inhibition in assay [2] was 100% (active); in assay [3], 2%. Besides, the outcome in assay [5], in assay [6], in assay [7] and in assay [8] was inactive.
Turning to `COc1ccc(CN(C)Cc2cc(C(C)C)c(C)cc2O)cc1F`, the growth inhibition in assay [1] and in assay [4] was 98% (active) throughout. The inhibition in assay [2] was 1%; in assay [3], -4%. The outcome in assay [5], in assay [6], in assay [7] and in assay [8] was inactive.
Turning to `N#Cc1cc([N+](=O)[O-])ccc1-n1nc(-c2cccc(Cl)c2)n(Cc2ccco2)c1=S`, the growth inhibition in assay [1] was 100% (active); in assay [4] it was 101% (active). The inhibition was 12% in assay [2] and -1% in assay [3]. For the same molecule, the outcome in assay [5], in assay [6], in assay [7] and in assay [8] was inactive.
Take `CCNc1cc(C(=O)N[C@@H](Cc2ccccc2)[C@H](O)CNCCc2cccc3ccccc23)cc(N2CCCC2=O)c1`: the growth inhibition is 39% in assay [1] and 86% (active) in assay [4]. The inhibition in assay [2] is 12%; in assay [3], 3%. For the same molecule, the result in assay [5], in assay [6], in assay [7] and in assay [8] was inactive.
For the molecule `CCN1CCC(N(Cc2ccc(-c3ccc(C(F)(F)F)cc3)cc2)C(=O)Cn2nc(C)c(=O)cc2SCc2ccc(F)cc2)CC1`, the growth inhibition in assay [1] and in assay [4] was 94% (active) each time. Moreover, the inhibition in assay [2] was 77% (active); in assay [3] it was -1%. The result in assay [5], in assay [6], in assay [7] and in assay [8] was inactive.
Regarding `N#CN1CC[C@@H](NS(=O)(=O)Cc2ccc(Cl)c(Cl)c2)C1`, the growth inhibition in assay [1] and in assay [4] was 94% (active) in each case. Also, the inhibition was 13% in assay [2] and -3% in assay [3]. Moreover, the result in assay [5], in assay [6], in assay [7] and in assay [8] was inactive.
For the molecule `O=C(Nc1cccc(F)c1)N[C@H]1CCN(CCCCCNC(=O)[C@@H]2C[C@H]2c2ccc(Cl)c(Cl)c2)C1`, the growth inhibition was 1% in assay [1] and 90% (active) in assay [4]. In addition, the inhibition in assay [2] was 41%; in assay [3] it was -1%. For the same molecule, the result in assay [5], in assay [6], in assay [7] and in assay [8] was inactive.
In the case of `COc1ccc2nccc([C@@H](O)CN3CCC(NC(=O)c4ccc5cc[nH]c5c4)CC3)c2c1`, the growth inhibition in assay [1] is 23%; in assay [4], 91% (active). The inhibition was 21% in assay [2] and -6% in assay [3]. In addition, the result in assay [5], in assay [6], in assay [7] and in assay [8] was inactive.
In the case of `CCOC(=O)c1c(CSc2ccccc2)oc2cc(CN(C)C)c(O)c(Cl)c12`, the growth inhibition in assay [1] was 70% (active); in assay [4], 99% (active). Besides, the values for the inhibition in assay [2] and in assay [3] were 12% and -4%, respectively. For the same molecule, the result in assay [5], in assay [6], in assay [7] and in assay [8] was inactive.
In the case of `CCOc1cc(C)ccc1C1CCN(CCCCNC(=O)c2ccc(NC(=O)c3cc(Cl)cc(Cl)c3)cc2)CC1`, the growth inhibition was 78% (active) in assay [1] and 99% (active) in assay [4]. In addition, the inhibition is 4% in assay [2] and -5% in assay [3]. In addition, the outcome in assay [5], in assay [6], in assay [7] and in assay [8] was inactive.

The record behind these values is PubChem BioAssay.
